Experimental data reported in PubChem BioAssay (NCATS).
Records with an inconclusive call do not appear. The source made the active and inactive calls. Calls follow the shape of the dose curve; as a rule, active = well fitted curve in the direction sought with a large enough effect; inconclusive = small, poorly fitted or top-dose-only effect, or another doubt; inactive = no such curve, though single readings can be large; an effect the other way counts as inactive or inconclusive. Numbered stars: 1 amine (or outer) side, 2 acyl side, 3 side chain; on linkers, the order of the positions; unused ones are H or OH. Bridge positions count the residues as written; N and C are the ends. Square brackets hold non-standard residues; d marks the D form. Peptide text beside a SMILES is read from it. I, II: the chains in the order shown. Actinocin(9to1) = Cc1c2oc3c(C)ccc(C(=O)[*:1])c3nc-2c(C(=O)[*:2])c(N)c1=O; NMeV = CN[C@H](C(=O)O)C(C)C; Sar = CNCC(=O)O

What was measured:
[1] = qHTS of pediatric cancer cell lines to identify multiple opportunities for drug repurposing: Primary screen for Saos-2 cells (AID 1347097); settings: Saos-2 viability, CellTiter-Glo ATP luminescence, 48 h; series mostly up to 46 µM; also: nearly all actives have a fitted effect of over 40% in size; as to activity change, negative = cytotoxic: % is scaled to controls: 0 for no effect and ±100 for the full control effect
Summary of the method: (§1)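 Plated cells (500-1,000 per well, growth media) were allowed to settle for 5 hours, treated with compound dilutions for 48 hours, then lysed with CellTiter-Glo for 15 min at room temperature before luminescence reading.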

[2] = qHTS of pediatric cancer cell lines to identify multiple opportunities for drug repurposing: Primary screen for SK-N-SH cells (AID 1347098); settings: SK-N-SH viability, CellTiter-Glo luminescence, 48 h; series mostly up to 57 µM; also: nearly all actives have a fitted effect of over 65% in size;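 as to activity change, negative = cytotoxic: DMSO served as neutral control and bortezomib at 2.3 µM as positive control; % is scaled to controls: 0 for no effect and ±100 for the full control effect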
Summary of the method: (§2)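 Cells (500-1,000/well) rested 5 h, then received compounds for 48 h; metabolically active cells were measured by CellTiter-Glo luminescence. Final concentrations spanned up to 46 µM (MIPE, 11-point) or 0.59 nM-46 µM (NPC, 8-point) in primary screens, 11-point in follow-ups.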

[3] = qHTS of pediatric cancer cell lines to identify multiple opportunities for drug repurposing: Primary screen for LAN-5 cells (AID 1347100); settings: LAN-5 neuroblastoma viability, CellTiter-Glo luminescence, 48 h; series mostly up to 46 µM;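 as to activity change, negative = cytotoxic: plate controls were DMSO neutral control for no effect and bortezomib positive control for full effect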
Summary of the method: as §2

[4] = qHTS of pediatric cancer cell lines to identify multiple opportunities for drug repurposing: Primary screen for BT-12 cells (AID 1347101); settings: BT-12 viability, CellTiter-Glo luminescence, 48 h; series mostly up to 57.3 µM; also: nearly all actives have a fitted effect of over 25% in size;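 as to activity change, negative = cytotoxic: plate controls were DMSO for no effect and bortezomib positive control for full effect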
Summary of the method: as §2

[5] = qHTS of pediatric cancer cell lines to identify multiple opportunities for drug repurposing: Primary screen for OHS-50 cells (AID 1347103); settings: OHS-50 osteosarcoma viability, CellTiter-Glo luminescence, 48 h; series mostly up to 57.3 µM; also: nearly all actives have a fitted effect of over 40% in size;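 as to activity change, negative = cytotoxic: plate controls were DMSO neutral control for no effect and bortezomib positive control for full effect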
Summary of the method: as §2

[6] = qHTS of pediatric cancer cell lines to identify multiple opportunities for drug repurposing: Primary screen for RD cells (AID 1347104); settings: RD rhabdomyosarcoma viability, CellTiter-Glo luminescence, 48 h; series mostly up to 46 µM; also: nearly all actives have a fitted effect of over 55% in size;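 as to activity change, negative = cytotoxic: plate controls were DMSO for no effect and bortezomib for full effect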
Summary of the method: as §1

[7] = qHTS of pediatric cancer cell lines to identify multiple opportunities for drug repurposing: Primary screen for control Hh wild type fibroblast cells (AID 1347106); settings: Hh wild-type fibroblast viability, CellTiter-Glo luminescence, 48 h; series mostly up to 46 µM; also: nearly all actives have a fitted effect of over 55% in size;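 as to activity change, negative = cytotoxic: % is scaled to controls: 0 for no effect and ±100 for the full control effect; a drop in luminescence marks cytotoxicity and a rise apparent proliferation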
Summary of the method: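 Viability after 48 h compound treatment at 37C, 500-1,000 cells/well, read as ATP luminescence with CellTiter-Glo. Primary screens used 11-point (MIPE, 0.78 nM-46 µM) or 8-point (NPC, 0.59 nM-46 µM) final concentrations; follow-up screens used 11-point dilutions.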

[8] = qHTS of pediatric cancer cell lines to identify multiple opportunities for drug repurposing: Primary screen for NB1643 cells (AID 1347099); settings: NB1643 neuroblastoma viability, CellTiter-Glo luminescence, 48 h; series mostly up to 46 µM; also: nearly all actives have a fitted effect of over 50% in size;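 as to activity change, negative = cytotoxic: plate controls were DMSO neutral control for no effect and bortezomib positive control for full effect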
Summary of the method: as §1

[9] = qHTS of pediatric cancer cell lines to identify multiple opportunities for drug repurposing: Primary screen for Rh18 cells (AID 1347102); settings: Rh18 rhabdomyosarcoma viability, CellTiter-Glo luminescence, 48 h; series mostly up to 46 µM; also: nearly all actives have a fitted effect of over 65% in size; as to activity change, negative = cytotoxic: % is scaled to controls: 0 for no effect and ±100 for the full control effect
Summary of the method: as §2

[10] = qHTS of pediatric cancer cell lines to identify multiple opportunities for drug repurposing: Primary screen for MG 63 (6-TG R) cells (AID 1347105); settings: MG 63 (6-TG R) viability, CellTiter-Glo, 48 h; series mostly up to 46 µM; also: nearly all actives have a fitted effect of over 50% in size; as to activity change, negative = cytotoxic: % is scaled to controls: 0 for no effect and ±100 for the full control effect
Summary of the method: as §1
Potency is read from the fitted curve at half-maximal effect.

COc1cc(C=C2CCC/C(=C\c3ccc(O)c(OC)c3)C2=O)ccc1O
active: Potency [1] 23.7 µM | Potency [2] 15.4 µM | Potency [3] 7.5 µM | Potency [4] 11 µM | Potency [5] 19.5 µM | Potency [6] 10.6 µM
inactive: Potency [7]

CN1CCN(C(c2ccccc2)c2ccccc2)CC1
inactive: Potency [1] | Potency [8] | Potency [3] | Potency [4] | Potency [9] | Potency [6] | Potency [10] | Potency [7]

Oc1c(I)cc(Cl)c2cccnc12
active: Potency [1] 21.1 µM | Potency [2] 27.3 µM | Potency [5] 21.9 µM | Potency [10] 21.1 µM
inactive: Potency [7]

COc1cccc2c1C(=O)c1c(O)c3c(c(O)c1C2=O)C[C@@](O)(C(C)=O)C[C@@H]3O[C@H]1C[C@H](N)[C@H](O)[C@H](C)O1
active: Potency [1] 0.266 µM | Potency [2] 0.386 µM | Potency [8] 0.133 µM | Potency [4] 0.55 µM | Potency [9] 0.473 µM | Potency [5] 0.347 µM | Potency [10] 4.22 µM | Potency [7] 16.8 µM

CC(C)COC(=O)c1ccc(N)cc1
inactive: Potency [1] | Potency [8] | Potency [3] | Potency [4] | Potency [9] | Potency [5] | Potency [6] | Potency [10] | Potency [7]

CCCCCCCCCCCCCCCC[N+](C)(C)CC
active: Potency [1] 13.3 µM | Potency [2] 12.2 µM | Potency [4] 2.76 µM | Potency [9] 0.473 µM | Potency [6] 13.3 µM | Potency [10] 26.6 µM

C=C1C[C@H]2[C@@H]3C=C(C)C4=CC(=O)CC[C@]4(C)[C@H]3CC[C@]2(C)[C@@]1(OC(C)=O)C(C)=O
inactive: Potency [1] | Potency [2] | Potency [8] | Potency [9] | Potency [6] | Potency [10] | Potency [7]
active: Potency [5] 30.9 µM

NC(=NCCCCCCN=C(N)/N=C(\N)Nc1ccc(Cl)cc1)/N=C(\N)Nc1ccc(Cl)cc1
active: Potency [1] 26.6 µM | Potency [2] 7.7 µM | Potency [4] 9.78 µM
inactive: Potency [7]

CN(C)CCOc1ccccc1Cc1ccccc1
inactive: Potency [1] | Potency [8] | Potency [3] | Potency [4] | Potency [9] | Potency [6] | Potency [10] | Potency [7]

Cc1c2oc3c(C)ccc(C(=O)N[C@@H]4C(=O)N[C@H](C(C)C)C(=O)N5CCC[C@H]5C(=O)N(C)CC(=O)N(C)[C@@H](C(C)C)C(=O)O[C@@H]4C)c3nc-2c(C(=O)N[C@@H]2C(=O)N[C@H](C(C)C)C(=O)N3CCC[C@H]3C(=O)N(C)CC(=O)N(C)[C@@H](C(C)C)C(=O)O[C@@H]2C)c(N)c1=O (I: T[dV]P[Sar][NMeV] / II: T[dV]P[Sar][NMeV]; ester I:1-I:C, II:1-II:C; linker I:N-II:N via Actinocin(9to1))
inactive: Potency [3]
active: Potency [1] 0.0841 µM | Potency [2] 0.0034 µM | Potency [4] 0.0069 µM | Potency [5] 0.0347 µM | Potency [10] 0.0335 µM

CN(C)/N=N/c1nc[nH]c1C(N)=O
inactive: Potency [1] | Potency [2] | Potency [3] | Potency [4] | Potency [9] | Potency [6] | Potency [10] | Potency [7]
active: Potency [5] 1.74 µM

Oc1cc(O)c2c(c1)O[C@H](c1ccc(O)c(O)c1)[C@H](O)C2
inactive: Potency [1] | Potency [8] | Potency [3] | Potency [4] | Potency [9] | Potency [5] | Potency [6] | Potency [10] | Potency [7]

Oc1ccc(O)cc1
active: Potency [3] 7.5 µM
inactive: Potency [1] | Potency [2] | Potency [9] | Potency [6] | Potency [10] | Potency [7]

CCOC(=O)/C=C(C)/C=C/C=C(C)/C=C/c1c(C)cc(OC)c(C)c1C
inactive: Potency [1] | Potency [2] | Potency [8] | Potency [3] | Potency [9] | Potency [10] | Potency [7]

CCCCCCCCCCCCCCCCOP(=O)([O-])OCC[N+](C)(C)C
inactive: Potency [1] | Potency [4] | Potency [9] | Potency [7]
active: Potency [2] 13.7 µM

CCCCOc1ccc(OCCCN2CCOCC2)cc1
inactive: Potency [1] | Potency [2] | Potency [8] | Potency [9] | Potency [6] | Potency [10] | Potency [7]

CCn1cc(C(=O)O)c(=O)c2cnc(N3CCCC3)nc21
inactive: activity change, negative = cytotoxic [1] 0.0364% [at 9.22 µM] | activity change, negative = cytotoxic [8] 1.66% [at 9.22 µM] | activity change, negative = cytotoxic [3] -2.09% [at 9.22 µM] | activity change, negative = cytotoxic [4] 1.9% [at 11.5 µM] | activity change, negative = cytotoxic [9] 15.8% [at 9.22 µM] | activity change, negative = cytotoxic [5] -0.536% [at 11.5 µM] | activity change, negative = cytotoxic [6] -0.58% [at 9.22 µM] | activity change, negative = cytotoxic [10] -14.9% [at 9.22 µM] | activity change, negative = cytotoxic [7] 4.15% [at 9.22 µM]

CN1[C@@H]2CC[C@H]1CC(OC(=O)c1c[nH]c3ccccc13)C2 (stereo not given in full)
inactive: Potency [1] | Potency [8] | Potency [3] | Potency [4] | Potency [9] | Potency [5] | Potency [10] | Potency [7]
